Six1-Eya2 blk: inhibitors of human Six1/Eya2 interaction. hit rate 0.56% among 360,000. activity change, % (test concentration not listed). AID 651725. AlphaScreen GST-Six1/His-Eya2 binding, biochemical; hits give low values; in the data active = activity change below about -65%; inconclusive = mostly about -30% to -63%
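Six1/Eya2 binding was read as AlphaScreen signal after compounds were pinned into GST-Six1 plus His-tagged Eya2 (5X stock 250/500 nM) in pH 8.0 Tris/NaCl/TCEP buffer, beads added, then incubated 1 h, 37 C, dark.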
GALK inhibitor: blocks human galactokinase activity; P51570; Purified GALK, Kinase-Glo residual ATP luminescence; Potency, µM (highest dose often 57.5 µM), for inactives: at the highest dose activity change, negative = inhibition, hits mostly inhibitors; hit rate 0.007% among 270,000; also: potency is read from the fitted curve at half-maximal effect
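Human GALK (5 nM) with 35 uM ATP and 100 uM galactose in 20 mM HEPES pH 8.0, 5 mM MgCl2, 60 mM NaCl, 1 mM DTT, 0.01% BSA. After 1 h at room temperature, leftover ATP was read by Kinase-Glo Plus luminescence.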
CtBP-E1A inh: CtBP/E1A binding inhibition | AlphaScreen GST-E1A/His-CtBP binding, 1536-well; hits give low values | activity change, % (test concentration not listed) | hit rate 0.49% among 340,000 | AID 651724; in the data active = activity change below about -65%; inconclusive = mostly about -30% to -63%
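Homogeneous bead-based format: GST-tagged E1A captured on glutathione donor beads, His-tagged CtBP on nickel acceptor beads; compounds precede bead addition by 2 h at 37 °C.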
Eya2 inh: inhibitors of human Eya2 phosphatase activity; O00167; recombinant Eya2, OMFP fluorescence dephosphorylation (OMFP is methylfluorescein phosphate); Potency, µM (series often up to 76.9 µM), for the others: at the highest dose activity, negative = inhibition, actives largely listed as inhibitors; hit rate 0.006% among 330,000; also: potency is read from the fitted curve at half-maximal effect
Target sequence (O00167 whole entry, looked up): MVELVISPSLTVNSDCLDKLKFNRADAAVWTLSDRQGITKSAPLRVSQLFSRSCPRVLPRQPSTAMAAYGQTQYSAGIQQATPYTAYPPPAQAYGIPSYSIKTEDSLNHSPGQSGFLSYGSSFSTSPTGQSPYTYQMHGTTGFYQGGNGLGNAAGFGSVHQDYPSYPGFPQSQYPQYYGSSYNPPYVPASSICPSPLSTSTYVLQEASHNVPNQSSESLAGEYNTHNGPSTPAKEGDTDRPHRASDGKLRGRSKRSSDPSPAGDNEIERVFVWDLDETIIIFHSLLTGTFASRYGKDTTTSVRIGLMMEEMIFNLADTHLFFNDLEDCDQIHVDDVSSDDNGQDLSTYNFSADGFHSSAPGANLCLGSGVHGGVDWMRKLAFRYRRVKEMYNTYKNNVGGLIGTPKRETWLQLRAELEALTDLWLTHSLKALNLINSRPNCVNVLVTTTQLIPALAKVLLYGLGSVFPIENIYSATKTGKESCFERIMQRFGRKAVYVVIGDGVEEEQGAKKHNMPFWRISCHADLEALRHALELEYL
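Eya2 (0.2 uM) preincubated 10 min at ambient with compound, then OMFP substrate added at 50 uM; 10 min reaction in 50 mM HEPES pH 7.5, 50 mM NaCl, 5 uM MgCl2, 0.05% BSA, 1 mM DTT. Fluorescence read at Ex 485/Em 525 nm.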
Apoferritin bind: candidate novel general anesthetic via apoferritin binding. P02791. apoferritin/1-aminoanthracene competitive binding, fluorescence. Potency, µM (highest dose often 77.5 µM), inactives show at the top dose activity change, negative = displacement, actives largely listed as inhibitors. hit rate 0.074% among 350,000; also: potency is read from the fitted curve at half-maximal effect; nearly all actives have a fitted effect of over 20% in size
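Concentration-response curves derived by four-parameter Hill fitting of normalized fluorescence, where compounds displaced 1-AMA from 10 uM horse apoferritin following a brief 10 min room-temperature incubation; propofol titration acted as positive control.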
KDM4E inh: inhibitors of human JMJD2E histone demethylase; AID 2147; JMJD2E catalytic domain, FDH-coupled NADH fluorescence (FDH is formaldehyde dehydrogenase); B2RXH2; hit rate 1.6% among 230,000; Potency, µM (titrated, usually from 57.1 µM), without a hit: at the highest dose activity change, negative = inhibition, hits mostly inhibitors; active = well fitted inhibition curve with a large enough effect, not every such curve was filed as active; inconclusive = small, poorly fitted or top-dose-only effect, or another doubt; inactive = no such curve, though single readings can be large or run the other way;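 also: potency is read from the fitted curve at half-maximal effect; 0% = wells with enzyme and -100% = buffer wells without enzyme; nearly all actives have a fitted effect of over 50% in size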
The depositor's hits bear a star; ? = inconclusive; nt = not tested or not shown; ! = a repeat was not active. Many of the other results were omitted from the sample, so hits are more common in it than they were. Unless noted, calls follow the shape of the dose curve; as a rule, active = well fitted curve in the direction sought with a large enough effect; inconclusive = small, poorly fitted or top-dose-only effect, or another doubt; inactive = no such curve, though single readings can be large; an effect the other way counts as inactive or inconclusive. Unless noted, % is scaled to controls: 0 for no effect and ±100 for the full control effect.

SMILES	Six1-Eya2 blk	GALK inhibitor	CtBP-E1A inh	Eya2 inh	Apoferritin bind	KDM4E inh
N#C/C(=C\c1cc(O)c(O)c(O)c1)C(N)=O	-22	2%	nt	-26%	-4%	1µM*
Cc1nc2ccccc2n1Cc1ccccc1	3	3%	nt	-3%	-11%	nt
Cc1c(N)c(C(C)(C)C)cc(C(C)(C)C)c1[N+](=O)[O-]	-18	0%	1	-9%	-11%	12%
Cc1ccc(NC2=C/C(=N/S(=O)(=O)c3cccs3)c3ccccc3C2=O)cc1C	-6	2%	-15	5%	-10%	8%
Cc1cccc(C(=O)NC(=S)NNC(=O)c2ccccc2Cl)c1	-9	3%	-3	8%	-1%	?
Cc1ccc(NC(=O)C2CCN(S(=O)(=O)c3ccc4c(c3)CCCC(=O)N4)CC2)c(Cl)c1	nt	nt	nt	nt	5%	nt
c1ccc(-c2nc(NCCCn3ccnc3)c3oc4ccccc4c3n2)cc1	?	-1%	-68*	4%	-5%	8%
O=C(NCC(=O)N1CCCC1)NN=Cc1ccccc1O	?	nt	-77*	nt	nt	nt
Cc1cc(C)n2c(=S)[nH]nc2n1	3	2%	-3	4%	-23%	7.1µM*
C=CCNc1nc(NCc2ccc(N(C)C)cc2)c2sc(-c3ccccc3)cc2n1	-73*	nt	-77*	nt	nt	nt
Cc1cccc(C(=O)Nc2ccc3oc(-c4ccncc4)nc3c2)c1	nt	nt	nt	nt	-10%	nt
COc1cc2c(cc1OC)C(=Cc1ccc(N(C)C)cc1)C=C2	-71*	nt	-78*	nt	nt	nt
Cn1nnc2sc3c(c2c1=O)CCCC3	-1	-1%	4	-14%	32µM*	-1%
CCc1ccc(-c2cn3nc(C)c(C)nc3n2)cc1	7	0%	-3	6%	126%	28µM*
N#Cc1cc([N+](=O)[O-])c2sc(C(N)=O)[n+]([O-])c2c1	nt	nt	nt	-4%	nt	nt
Cc1ccc(C(NC(=O)C(C)C)c2cc([N+](=O)[O-])c3cccnc3c2O)cc1 (stereo not given)	-88*	nt	-96*	2%	5%	20µM*
O=C(NC(=S)NNC(=O)c1cnccn1)c1ccc(Cl)cc1	-92*	nt	-95*	14%	3%	?
Cc1cccc(CSc2ncc(Cl)c(C(=O)Nc3nnc(C)s3)n2)c1	nt	nt	nt	nt	14µM*	nt
CCOC(=O)Nc1ccc2c(c1)C(=NNC(=S)NC)c1ccccc1-2	?	nt	-20	nt	nt	nt
CC1CCN(C2=C(NS(=O)(=O)c3ccccc3)C(=O)c3ccccc3C2=O)CC1	-72*	6%	-85*	2%	-8%	?
Oc1ccc(N=Nc2ccccc2C(F)(F)F)c2cccnc12	-11	2%	nt	9%	-6%	nt
CCOC(=O)/C=C/C(=O)Nc1ccc(-c2nnc3n2CCCCC3)cc1	-12	-1%	-66*	9%	-15%	nt
COc1ccc(Cl)cc1C(=O)Nc1cccc(-c2ccc3nncn3n2)c1	-10	7%	-9	-2%	-6%	14µM*
COc1cc(OC)nc(Nc2nc(C(N)c3ccccc3Cl)cs2)n1 (stereo not given)	-29	nt	-30	nt	nt	nt
CCc1ccc(C2C(C#N)=C(N)SC(N)=C2C#N)cc1	-5	0%	0	14%	?	?
Cc1ccccc1NC1=C/C(=N\S(=O)(=O)c2cccs2)c2ccccc2C1=O	-84*	-6%	-85*	?	?	13%
CCOC(=O)c1c(Nc2ccc(F)cc2)nnc(-c2ccccc2)c1-c1ccccc1	nt	nt	nt	nt	-1%	nt
COCCCNC(=S)N/N=C/c1ccccc1O	-90*	nt	nt	-1%	48%	28µM*

Source: PubChem (National Center for Advancing Translational Sciences (NCATS))
